Values joined by “and” are separate entries in the source; they are usually repeats but may differ in a detail not shown here. Equal values may be shown once. About 350 (0.27%) of roughly 130,000 compounds were called active. Rule as the data show it: active = z-score below about -2 (passing the limit was not always enough); inactive = the rest. For the sample, actives were picked, then their nearest neighbours and some compounds at random.
Assay: PubChem AID 504770
Settings: E. coli YBA685 rctB-dependent plasmid, OD600 growth, 3 h; active compounds read low

SMILES	z-score
CCOc1ncccc1C(=O)OCC(=O)N1C(C)CCCC1C (stereo not drawn)	-5.9 (active)
Cc1cccc(CC2(Cc3cccc(C)c3)C(=O)OC(C)(C)OC2=O)c1	0.1 (inactive)
O=S1(=O)CC(S(=O)(=O)c2ccccc2)C(S(=O)(=O)c2ccccc2)C1 (stereo not drawn)	1.15 (inactive)
C=CCN(CC=C)C(=O)COc1ncnc2sccc12	-0.3 (inactive)
CCOc1ccc(NCc2nc3ccccc3n2C)cc1	0.75 (inactive)
CN1CCC(OC(=O)c2ccc3c(c2)OCCO3)CC1	-0.5 (inactive)
Cc1cc(C(=O)Oc2ccc(C(=O)c3ccc(F)cc3)cc2)on1	-0.2 (inactive)
Clc1ccc2c(Sc3nncn3-c3ccccc3)ccnc2c1	0.2 (inactive)
CCCCSc1nnc2c(=O)[nH]c(=O)[nH]c2n1	-1.6 (inactive)
Cc1ccc(Cn2ccsc2=NC(=O)COC(=O)Cn2c(C)csc2=O)cc1	-3.3 (active)
Cc1ccccc1C(=O)N(CC#N)CC#N	-0.6 (inactive)
CC1CCCC(C)N1C(=O)COC(=O)c1ccccc1I (stereo not drawn)	1.25 (inactive)
CC(N)C(=O)Nc1ccc2c(c1)Cc1ccccc1-2 (stereo not drawn)	-1.1 (inactive)
CC(NC(=O)CC1=NS(=O)(=O)c2ccccc2N1)c1ccccc1 (stereo not drawn)	0.8 (inactive)
CC(=O)Nc1ccc(N2C(=O)C=CC2=O)cc1	-2.5 (active)
Cc1ccccc1C(CC(=O)O)N1Cc2ccccc2C1=O (stereo not drawn)	-0.8 (inactive)
O=C1Nc2ccccc2C1=Nc1cccc(C(F)(F)F)c1	-1.05 (inactive)
Cc1c(OCC#N)ccc2c3c(c(=O)oc12)CCC3	-0.7 (inactive)
CCc1ccc(C(=O)COC(=O)c2cccc(-n3cccc3)c2)s1	1.2 (inactive)
CC(=O)Oc1cccc2c1OC(C)(C)C2	1.6 (inactive)
CCOC(=O)CN1C=NS(=O)(=O)c2ccccc21	0.4 (inactive)
CCS(=O)(=O)c1ccc2c(c1)N1CCS(=O)(=O)N=C1O2	0.9 (inactive)
COC(=O)c1sc(=S)n(-c2ccc(C)cc2)c1N	0.95 (inactive)
CCCOc1ccc(C2C3=C(CCCC3=O)OC3=C2C(=O)CCC3)cc1	-0.45 (inactive)

SMILES	z-score
O=C(OCN1C(=O)c2ccccc2C1=O)c1ccccc1O	0.65 (inactive)
O=C1C(=O)N(CCO)C(c2ccccc2)/C1=C(/O)c1ccccc1 (stereo not drawn)	-0.3 (inactive)
O=C(CSC1=NC2(CCCC2)Nc2ccccc21)Nc1ccc2c(c1)OCCO2	0 (inactive)
c1ccc(-n2nnnc2Sc2nc(C3CC3)n(-c3ccccc3)n2)cc1	0.25 (inactive)
Cc1ccccc1C(=O)CC#N	-3.2 (active)
C=CCNc1nc(SC)nc2ccccc12	1.45 (inactive)
CC(=O)Oc1cccc2c1C(=O)C=CC2=O	-6.5 (active)
COc1ccc2oc(=O)c(C(=O)NC(C)(C)C)cc2c1	-0.45 (inactive)
COc1ccc(NC(=O)C(=S)N2CCCCC2)cc1	-0.45 (inactive)
CC(C)CNC(=O)c1ccc(N(C)C)cc1	-1.2 (inactive)
C(=C\c1ccccc1)/CNCCCN1CCOCC1	-0.45 (inactive)
N#Cc1c(=O)c2nc(NCCc3ccccc3)ncc2n2c(=O)c3cc(Br)ccc3[nH]c12	-1.25 (inactive)
CCCCn1c2ccccc2c2n[nH]c(=S)nc21	-0.4 (inactive) and 1.45 (inactive)
Cc1c(C(=O)NC2CCCCC2)sc2nc(-c3ccc(F)cc3)cn12	0.15 (inactive)
CCN(CC)S(=O)(=O)c1ccc(C(=O)NCCn2c(C)cc3ccccc32)cc1	0.65 (inactive)
COC(=O)c1ccc(CNC(=O)C(C)Sc2ccccc2)cc1 (stereo not drawn)	-0.15 (inactive)
Cc1c(Sc2nc3ccccc3s2)c(=O)[nH]c2cc3c(cc12)OCO3	1 (inactive)
Nc1nc(/C(=C/CC(=O)O)C(=O)N[C@@H]2C(=O)N3C(C(=O)O)=CCS[C@H]23)cs1	-1.1 (inactive)
COc1ccc(-c2nc3cc(N=Cc4cccc(OC)c4O)ccc3o2)cc1	0.1 (inactive)
O=C1CC2(CCN(C(=O)Cc3ccccc3)CC2)Oc2ccccc21	2.85 (inactive)
CCOC(=O)c1ccc(-c2cc(=O)c3ccccc3o2)cc1	-0.3 (inactive)
Cc1csc(=O)n1CC(=O)OCC(=O)c1ccc(Cl)s1	1.15 (inactive)
C=CCNc1nc(OC)nc(OC)n1	0.15 (inactive)
COc1ccc(/C=N/NC(=O)c2ccccc2)cc1OC	0.85 (inactive)

Reference: PubChem BioAssay AID504770 (ICCB-Longwood Screening Facility, Harvard Medical School, 2011)
